# Compound activity as filed in PubChem.
# Dicer processing = inhibitors of human Dicer processing of pre-microRNA; Q9UPY3; cat-ELCCA pre-miR-21 Dicer processing, chemiluminescence; hits give high values; z-score at 25 µM; hit rate 6% among 47,000; in the data active = z-score above about 3, passing the limit was not always enough;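 note: plate controls were vehicle for no effect and no enzyme for full effect; higher signal means more uncleaved substrate so more Dicer inhibition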
# * = called active by the depositor. The entries come from a sample that favours hits as a whole.
SMILES,Dicer processing
CCOC(=O)C1=NOC2C(=O)N(c3ccc(Cl)cc3)C(=O)C12 (configuration not stated),3.7*
Cc1cccc(/C=C2\SC(=S)N(/N=C/c3ccc(Cl)cc3Cl)C2=O)c1,-1.4
CCOC(=O)c1sc(N2C(=O)c3oc4ccccc4c(=O)c3C2c2ccc(OCC)cc2)nc1C (configuration not stated),0.69
O=C(c1nc2nc(-c3ccc(Cl)cc3)cc(C(F)(F)F)n2n1)N1CCOCC1,2.8
Cc1cc(Cl)c(OC(=O)c2ccc(Cl)cc2Cl)c(Cl)c1,2.1
CC(C)(C)c1cc(C(C)(C)C)n(-c2ccc(N)cc2)n1,0.04
COC(=O)C(O)(NC(=O)c1c(F)cccc1F)C(F)(F)F (configuration not stated),-1.1
Cc1nn(-c2ccccc2)cc1/C=N/NC(=O)CN1c2ccccc2Sc2ccccc21,0.48
NC(=O)C1CCN(c2ncc(Cl)cc2C(F)(F)F)CC1,-1.3
COc1ccccc1N1CCN(C(=S)NC(C)(C)C)CC1,0.26
CCOc1ccc(C2Nn3c(C)nnc3SC2C(=O)NCC2CCCO2)cc1 (configuration not stated),3.4*
CN(C)CC1CCc2c(c3ccccc3n2C)C1=O (configuration not stated),1.8
Cc1cc(C(=O)Nc2ccc(F)cc2)c(C)o1,-1.7
Cc1ccc2cccc(OS(=O)(=O)c3ccc(C(C)C)cc3)c2n1,-2
C=CCNc1nc2c(c(=O)[nH]c(=O)n2C)n1CCO,0.25
O=C(O)c1c[nH]c2c(Cl)cccc2c1=O,1.4
CCCc1c(Cc2c(F)cccc2Cl)c(=O)oc2cc(OS(C)(=O)=O)ccc12,0.67
C=CCN1C(=O)C2(/C(=C(/O)c3ccccc3)C(=O)C(=O)N2CCCN(C)C)c2ccccc21 (configuration not stated),4*
COc1ccc(C2C(=O)c3ccccc3C2=O)cc1OC,1.4
CC(C)(C)c1ccc(NC(=O)Nc2nnc(C3CC3)s2)cc1,0.08
CCOC(=O)c1cc(-c2ccccc2)sc1NC(=O)c1ccccc1,-1.2
NS(=O)(=O)c1ccc(CCNS(=O)(=O)c2ccc(Cl)cc2)cc1,3.4*
CSC/C(N)=N/S(=O)(=O)c1ccc(Cl)cc1,0.22
Fc1ccc(NC(=S)N2CCCCC2CCN2CCOCC2)cc1 (configuration not stated),-0.25
Clc1cccc(Nc2nc(-c3ccncc3)nc3ccccc23)c1,2.6
SMILES,Dicer processing
c1ccc2c(c1)nc(NCc1ccncc1)n2CCN1CCOCC1,2.5
CCCOC1C=CC(Oc2nc(NCC)cc(N(C)C)n2)=NN1 (configuration not stated),0.15
Cc1cc(N)n2nc(C)c(-c3ccc(Cl)cc3)c2n1,1.8
Cc1ccccc1-c1nc(NC(=O)CSc2nnc3ccccn23)ns1,3.5*
C=CCN1C(=O)C2(/C(=C(/O)c3ccc4c(c3)CC(C)O4)C(=O)C(=O)N2CCN(C)C)c2ccccc21 (configuration not stated),2
O=C(O)c1cccc2c1NC(c1ccc(Br)cc1)C1CC=CC21 (configuration not stated),-0.72
Cc1ccc(CNc2ccc(N3CCOCC3)cc2)s1,4*
Cc1ccc2c(Cl)c(C(=O)Nc3nc(C)c(C)s3)sc2c1,3.6*
FC(F)(F)c1cccc(N2CCN(c3cc(C(F)(F)F)nc4ccccc34)CC2)n1,-1.1
NNC(=O)CSc1nnc2nnc3ccccc3n12,-0.86
COc1cccc(N2CCc3c(C)nc4ccc(Cl)cc4c32)c1,1.6
C#CCN1C(=O)C(O)(CC(=O)c2c(C)cc(C)cc2C)c2ccccc21 (configuration not stated),4.3*
CC(C)(O)C#Cc1ccc(C2NCCS2)cc1 (configuration not stated),259*
COC(=O)C1=C(C)NC2=C(C(=O)c3ccccc32)C1c1ccccc1Cl (configuration not stated),-1
CCOC(=O)/C(C#N)=C/c1ccc(-c2ccccc2)cc1,1.2
O=C1CC(CS(=O)(=O)c2ccc(C(F)(F)F)cn2)=NN1c1cccc(C(F)(F)F)c1,0.98
CSc1scc(NC(=O)Nc2ccc(OC(F)(F)F)cc2)c1S(=O)(=O)C(C)C,0.88
Cc1ccc(C(=O)O)cc1-n1cccc1,-0.63
CCC(Nc1nc(-c2ccccc2)nc2ccccc12)C(=O)O (configuration not stated),-1.1
CCOC(=O)c1cc(-c2ccccc2)sc1NC(=O)Nc1cccc(Cl)c1,-0.07
COC(=O)c1sccc1NC(=O)C(F)(F)F,0.41
Cc1cc(C)c2c(C)nn(-c3ccc(Br)cc3)c2n1,-0.29
O=S(=O)(c1ccc(Sc2ccc(S(=O)(=O)N3CCCC3)cc2)cc1)N1CCCC1,-0.2
CC(=O)c1sc2nc(C(F)(F)F)nn2c1C,0.35
Cc1nn2c(N)cc(-c3ccccc3)nc2c1-c1ccccc1,3.8*
SMILES,Dicer processing
NC(=O)Cn1nc2sc3ccccc3n2c(=O)c1=O,-1.3
COc1ccc(C2Oc3ccccc3C3CC(c4ccc(C)o4)=NN32)cc1OC (configuration not stated),-2
COc1ccc(NS(=O)(=O)c2ccc3c(c2)OCCO3)c(OC)c1,-2.6
Cc1nn(C)c(C)c1S(=O)(=O)NC1CCCCNC1=O (configuration not stated),-3.4
COc1ccc(OS(=O)(=O)CS(C)(=O)=O)cc1,-0.65
COCCN1C(=O)C(=O)/C(=C(\O)c2ccc(OC)c(C)c2)C12C(=O)N(C)c1ccccc12 (configuration not stated),3.2*
CSC(=NC(=O)c1c(Cl)cccc1Cl)N1CCOCC1,-0.76
Cc1ccc(S(=O)(=O)NCCCCCC(=O)O)cc1,-0.2
COc1ccc(-c2nnc(SCc3cccc(Cl)c3)o2)c(OC)c1,-0.48
Cc1ccc(NC(=S)C(C#N)C(=O)Nc2ccccc2C)c(C)c1 (configuration not stated),1.1
CC1CC(=O)c2cnc3[nH]n(-c4ccccc4)c(=O)c3c2C1 (configuration not stated),1.1
COC(=O)c1cccc(NC(=O)c2ccc(C(C)(C)C)cc2)c1,1
Cc1ccc(C(=O)CC2(O)C(=O)Nc3ccc(Br)cc32)cc1 (configuration not stated),0.55
Cc1ccc(S(=O)(=O)/C(C#N)=C/Nc2cc(C(F)(F)F)cc(C(F)(F)F)c2)cc1,3.7*
CC(=O)Oc1ccc2occ(C(=O)c3ccc(Cl)cc3)c2c1,5.8
CCc1cc2c(=O)c(-c3nc4ccccc4n3C)c(C)oc2cc1O,1.3
Cc1nn(C)c(Sc2ccccc2NC(=O)C(Cl)Cl)c1[N+](=O)[O-],-0.27
Cc1ccc(C(=O)Nc2cnc3cc(C)ccn3c2=O)cc1,-0.97
Cn1c(=O)c2c(nc(NCCCO)n2Cc2ccc(Cl)cc2)n(C)c1=O,3.6*
CC1CN(c2ccc(Br)cc2)c2nc3c(c(=O)n(CC(=O)O)c(=O)n3C)n2C1 (configuration not stated),0.47
O=S1(=O)CC(Sc2cccs2)c2ccccc21 (configuration not stated),0.21
N#Cc1c(-c2ccncc2)[nH]c(=S)[nH]c1=O,3.6*
O=S(=O)(Nc1nc(SCc2ccc(Cl)cc2)n[nH]1)c1ccc(F)cc1,-0.14
Cn1c(CN2CCN(c3ccc(Cl)cc3)CC2)nc2ccccc21,6.1*
CCOC(CN(C(=O)c1ccc(C(F)(F)F)cc1)c1ccc(F)cc1)OCC,-1.1
SMILES,Dicer processing
O=C(CSc1nc2cccnc2s1)NNS(=O)(=O)c1cc(C(F)(F)F)cc(C(F)(F)F)c1,-0.69
COc1ccc(-c2nc(SCc3ccccc3)n(S(C)(=O)=O)n2)cc1,5.2*
O=C1CC(c2ccccc2)CC(=O)N1Cc1csc2ccccc12,0.56
O=[N+]([O-])c1cccnc1Sc1cc(Cl)ccc1Cl,-0.4
Cc1cc2ncc(-c3ccnc(SCc4cccc(Cl)c4)n3)c(C)n2n1,0.37
Cn1c(=O)c2c(nc(Oc3ccc(F)cc3)n2C)n(C)c1=O,-0.44
CCOC(=O)c1c(NC(=O)C(C)(C)C)sc(C)c1C,-0.83
Nc1[nH]c(=S)[nH]c(=O)c1C(c1ccccc1Cl)c1c(N)[nH]c(=S)[nH]c1=O,-1.3
Fc1ccc(NCc2ccncc2)cc1,3.5*
O=c1oc(-c2ccccc2F)nc2ccccc12,-0.45
CCOC(=O)c1c(N/N=C/c2ccc(C(F)(F)F)cc2)n[nH]c1C,-0.07
Cc1ccc(OCC(O)CN2C(=O)NC(C)(C)C2=O)cc1 (configuration not stated),1.3
O=c1[nH]c(Nc2nc(-c3ccccc3)c3cc(Cl)ccc3n2)nc2c1CCC2,-0.22
FC(F)(F)c1ccc(N2CCCN(c3ncnc4scc(-c5ccccc5)c34)CC2)nc1,-0.39
COc1ccc(-c2ccc(C#N)c(SCc3ccncc3)n2)cc1,-0.07
CC12CCC(C(=O)N(Cc3ccccc3)Cc3ccccc3)(C(Br)C1=O)C2(C)C (configuration not stated),0.33
